Data taken from PubChem BioAssay (NCI).
Compounds without any hit were thinned out: in the full panel of roughly 83,000, 20% have a hit.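 Each cell line was grown in a 96-well plate and treated with one concentration of compound for 48 hours. Values below 10 were considered active.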 The source made the active and inactive calls.

How the values were obtained:
Assay in all cases: NCI-60 one-dose screen, 48 h (100 = growth as untreated, 0 = no growth, -100 = all killed)
[1] = test system: NCI-H23 lung; settings: 10 µM unless noted
[2] = test system: NCI-H226 lung; settings: 10 µM unless noted
[3] = test system: NCI-H322M lung; settings: 10 µM unless noted
[4] = test system: HOP-62 NSCLC; settings: 10 µM unless noted
[5] = test system: NCI-H460 lung; settings: 10 µM unless noted
[6] = test system: HOP-92 NSCLC; settings: 10 µM unless noted
[7] = test system: A549/ATCC NSCLC; settings: 10 µM unless noted
[8] = test system: 786-0 renal; settings: 10 µM unless noted
[9] = test system: COLO 205 colon; settings: 10 µM unless noted
[10] = test system: NCI-H522 lung; settings: 10 µM

Measured: growth

O=C(C(=O)N1CCOCC1)c1cn(CCCn2cc(C(=O)C(=O)N3CCOCC3)c3ccccc32)c2ccccc12
inactive: [1] 113% | [2] 102% | [3] 103% | [4] 103% | [5] 129% | [6] 78.8% | [7] 104% | [8] 104% | [9] 105%

COc1cccc(/C=N/Nc2nc3ccccc3s2)c1OC
inactive: [1] 101% | [2] 83.3% | [3] 76% | [4] 68.8% | [5] 34.5% | [6] 74.5% | [7] 69.1% | [8] 82.1% | [9] 71.6%

COc1ccc(CNC(=O)c2c(C)n([O-])c3ccccc3[n+]2=O)cc1
inactive: [1] 93.8% | [2] 102% | [3] 144% | [4] 94.3% | [5] 112% | [6] 82.6% | [8] 101% | [9] 122%
active: [10] -15.1%

COc1ccc(C(=O)COc2ccc(/C=C3\Oc4ccc5ccccc5c4C3=O)cc2)cc1
inactive: [1] 90.7% | [2] 107% | [3] 100% | [4] 104% | [5] 110% | [6] 94.9% | [10] 64% | [8] 106% | [9] 121%

CC(=O)N1N=C(c2ccc(Nc3ccnc4cc(Cl)ccc34)cc2)CC1c1ccc(Cl)cc1 (stereo unspecified)
inactive: [1] 67.8% | [2] 75.2% | [3] 96.3% | [4] 73.1% | [5] 62.9% | [6] 35.4% | [10] 24% | [8] 62.5% | [9] 85.5%

CC(=O)OCC(=O)[C@@]1(O)CC[C@H]2[C@@H]3CCC4=CC(=O)CC[C@]4(C)[C@@]3(F)[C@@H](O)C[C@@]21C
inactive: [1] 108% | [2] 68.8% | [3] 129% | [4] 109% | [5] 94% | [6] 66.9% | [7] 78.4% | [8] 116% | [9] 97.8%

CCCn1c(N)c(C(=O)CNc2ccc(I)cc2)c(=O)[nH]c1=O
inactive: [1] 89.8% | [2] 62.7% | [3] 62% | [4] 54.9% | [5] 28.6% | [6] 95.4% | [10] 50.9% | [8] 47.1% | [9] 75.5%

CC(C)CNc1nc(N=[N+]=[N-])nc(NCC(C)C)n1
inactive: [1] 59.9% [100 µM] | [2] 75.8% [100 µM] | [3] 92.5% [100 µM] | [4] 84.1% [100 µM] | [5] 68.8% [100 µM] | [7] 56.3% [100 µM] | [8] 55.5% [100 µM] | [9] 99.2% [100 µM]
active: [6] -6.14% [100 µM]

CC(C)=CCCC(C)c1ccc(C)c2c1OCN(CC1CCNCC1)C2 (stereo unspecified)
active: [8] -60.1%
inactive: [1] 81.9% | [2] 103% | [3] 99.1% | [4] 95.4% | [5] 24.6% | [6] 12.3% | [7] 54.1% | [9] 75.9%

O=C(COc1cccc(/C=C2\Oc3ccc4ccccc4c3C2=O)c1)c1ccc([N+](=O)[O-])cc1
inactive: [1] 93.8% | [2] 85.8% | [3] 106% | [4] 87.6% | [5] 100% | [6] 81.2% | [10] 35.8% | [8] 103% | [9] 114%

Cc1ccc2c(c1)C(=O)/C(=C\Nc1ccc(C(N)=O)cc1)C(O)O2 (stereo unspecified)
active: [6] -17.9%
inactive: [1] 114% | [2] 154% | [3] 95.8% | [4] 88.3% | [5] 111% | [7] 114% | [8] 110% | [9] 108%

O=c1c2ccccc2c2nccn2c2cc(Cl)ccc12
inactive: [1] 72.6% | [2] 155% | [3] 129% | [4] 71.7% | [5] 101% | [6] 28.8% | [7] 71.7% | [8] 91.6% | [9] 112%

COc1ccc(-n2cnc3cc(C(=O)N4CCCCC4)ccc32)cc1
inactive: [1] 95.5% | [2] 95.3% | [3] 102% | [4] 91.4% | [5] 101% | [6] 95.3% | [7] 103% | [8] 100% | [9] 105%

CCOC1Oc2ccccc2C(=O)/C1=N/c1nccs1 (stereo unspecified)
active: [6] -23.6%
inactive: [1] 95.2% | [2] 84% | [3] 99.7% | [4] 92.7% | [5] 106% | [7] 111% | [8] 100% | [9] 95.1%

NC(=NCCCCCCN=C(N)/N=C(\N)Nc1ccc(Cl)cc1)/N=C(\N)Nc1ccc(Cl)cc1
inactive: [3] 19.8% | [8] 14%
active: [1] 8.42% | [2] -9.31% | [4] -25.3% | [5] -1.1% | [6] -3.2% | [10] -11.1% | [9] -96.4%

CCOC(=O)c1sc(NC(=O)COc2cccc(/C=C3\CCc4cc(OC)ccc4C3=O)c2)nc1C
inactive: [1] 89.5% | [2] 85.2% | [3] 99.8% | [4] 96.5% | [5] 80.8% | [6] 72.5% | [10] 43.9% | [8] 88.1% | [9] 135%

CC(C)N(Cc1ccccc1)c1c(S)ssc1=S
active: [3] 7.56% | [4] 9.6% | [5] 4.45% | [6] -36.2% | [7] 4.58% | [9] -40.1%
inactive: [1] 22.8% | [2] 14.2% | [8] 10.6%

CC1CC=CCC1C1OCC(C)(C)CO1 (stereo unspecified)
inactive: [1] 108% | [2] 99.9% | [3] 105% | [4] 89.3% | [5] 109% | [6] 106% | [7] 96.7% | [8] 97.6% | [9] 111%

CCOC(=O)c1cnc2c(C)cc(C)cc2c1NCCCN(C)C
active: [6] 4.88% | [7] 1.69%
inactive: [1] 35.2% | [2] 36.1% | [3] 20.9% | [4] 21.4% | [5] 10.1% | [8] 29.2% | [9] 17.4%

COc1ccccc1-n1c(-c2ccc(O)cc2C)cn2c3c(=O)[nH]c(=O)n(C)c3nc12
inactive: [1] 91.6% | [2] 92.4% | [3] 113% | [4] 79.3% | [5] 93.1% | [6] 49.4% | [7] 86.6% | [8] 72.2% | [9] 102%

CCCCCc1c(C)[nH]c(/C=C2\N=C(c3ccc[nH]3)C=C2OCc2ccccc2)c1C
active: [1] -67.3% [100 µM] | [2] -42.5% [100 µM] | [3] -94.6% [100 µM] | [4] -91.9% [100 µM] | [5] -40.4% [100 µM] | [6] -77.6% [100 µM] | [7] -70% [100 µM] | [8] -75.7% [100 µM] | [9] -84% [100 µM]

N#Cc1c(-c2ccccc2)cc(-c2ccccc2)n(CCC(=O)O)c1=O
inactive: [1] 72.9% | [2] 69.2% | [3] 91.2% | [4] 51.9% | [5] 45.3% | [6] 74.8% | [7] 46.6% | [8] 62.6% | [9] 61.2%

Oc1ccccc1/C=N/N1CCCCCC1
inactive: [1] 101% | [2] 91.5% | [3] 108% | [4] 109% | [5] 127% | [6] 50.4% | [10] 104% | [8] 110% | [9] 122%

O=C(Nc1ccc2c(c1)C(=O)c1ccccc1-2)c1ccccc1
inactive: [1] 95% | [2] 97.6% | [3] 101% | [4] 44.3% | [5] 87.4% | [6] 82.1% | [7] 100% | [8] 52.1% | [9] 97.8%

O=c1[nH]c(SCc2ccccc2)nc2nc(Nc3ccc(NC(=S)Nc4ccccc4)cc3)nc(-c3ccc(O)cc3O)c12
active: [6] -2.6%
inactive: [1] 97.3% | [2] 93.2% | [3] 121% | [4] 102% | [5] 103% | [7] 105% | [8] 94.7% | [9] 98.2%

COc1ccc(CNC(=O)c2c(C)n([O-])c3cc(F)c(F)cc3[n+]2=O)cc1
inactive: [1] 41.9% | [2] 99.6% | [3] 97.1% | [4] 107% | [5] 97.2% | [6] 89.1% | [10] 77.9% | [8] 92.9% | [9] 131%

COc1cc(C2=NN(C=O)C(c3cccc(Nc4ccnc5cc(Cl)ccc45)c3)C2)cc(OC)c1OC (stereo unspecified)
inactive: [1] 77% | [2] 68.9% | [3] 91.1% | [4] 73% | [5] 83.4% | [6] 53.9% | [7] 61.8% | [8] 65.2% | [9] 66.1%

COc1c(Br)cc(C(c2cc(Br)c(OC)c(Br)c2)c2ccccc2C(=O)O)cc1Br
inactive: [1] 97.3% | [2] 99.8% | [3] 102% | [4] 94.1% | [5] 105% | [6] 55.7% | [7] 98.7% | [8] 100% | [9] 110%

Oc1c(Cl)cc(Oc2cc(Cl)c(O)c(CN3CCOCC3)c2)cc1CN1CCOCC1
inactive: [1] 99.6% | [2] 92.7% | [3] 96% | [4] 81.2% | [5] 93.4% | [6] 79% | [7] 78.7% | [8] 105% | [9] 105%
